Results from article PMC7862700, “An all-to-all approach to the identification of sequence-specific readers for epigenetic DNA modifications on cytosine”.

Legend:
Assay in all cases: DAPPL (digital affinity profiling via proximity ligation, sequencing); 10 mM Tris-HCl pH 7.5, 50 mM NaCl, 1 mM DTT, 4% glycerol, room temperature, 30 min; GST-TFs on glutathione beads, 16-mer random dsDNA library, 0.1% formaldehyde crosslink after washing; high values mean tight binding
Conditions in all cases: protein: recombinant; tags: N-terminal GST; dsDNA, one strand shown
[1] = target: T1, ELK4 (Homo sapiens, UniProt P28324-2 1-405)
T1 sequence: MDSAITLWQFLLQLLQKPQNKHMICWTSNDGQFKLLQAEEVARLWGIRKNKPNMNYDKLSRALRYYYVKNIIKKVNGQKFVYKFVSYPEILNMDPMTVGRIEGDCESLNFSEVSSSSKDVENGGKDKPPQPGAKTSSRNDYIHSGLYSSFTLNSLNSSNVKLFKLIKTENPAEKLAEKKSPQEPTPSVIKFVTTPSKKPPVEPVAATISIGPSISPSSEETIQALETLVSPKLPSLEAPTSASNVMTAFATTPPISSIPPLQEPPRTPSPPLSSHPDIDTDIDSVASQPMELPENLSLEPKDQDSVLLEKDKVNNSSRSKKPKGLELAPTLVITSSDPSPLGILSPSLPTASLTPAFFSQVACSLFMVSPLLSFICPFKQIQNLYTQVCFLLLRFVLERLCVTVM
Method in brief: (§1)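 Pools were built from human transcription factors expressed in yeast as GST fusions, captured on glutathione beads and DNA-barcoded, along with a tag-only sample. Incubation with 200 nmole of a 16-mer random double-stranded DNA library lasted 30 min at room temperature in Tris/NaCl/DTT/glycerol buffer, and was followed by washing, 0.1% formaldehyde crosslinking, proximity ligation, PCR amplification and Illumina NextSeq500 sequencing. Binding signal is the quotient of each hexamer's read frequency for a factor and its frequency for the tag-only sample.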

[2] = target: T2, ELF3 (Homo sapiens, UniProt P78545 1-371)
T2 sequence: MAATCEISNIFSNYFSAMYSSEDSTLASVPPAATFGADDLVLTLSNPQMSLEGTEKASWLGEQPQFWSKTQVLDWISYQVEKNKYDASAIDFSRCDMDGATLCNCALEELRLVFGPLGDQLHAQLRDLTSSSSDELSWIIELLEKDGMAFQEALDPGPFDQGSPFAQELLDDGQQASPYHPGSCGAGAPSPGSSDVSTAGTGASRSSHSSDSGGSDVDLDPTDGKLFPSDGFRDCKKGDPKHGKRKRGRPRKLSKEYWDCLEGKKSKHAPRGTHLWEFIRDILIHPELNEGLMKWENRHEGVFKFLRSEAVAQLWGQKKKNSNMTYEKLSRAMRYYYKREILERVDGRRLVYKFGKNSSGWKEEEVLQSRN
Method in brief: as §1

[3] = target: ETV1 (Homo sapiens, UniProt P50549 1-477)
ETV1, sequence (P50549 whole entry): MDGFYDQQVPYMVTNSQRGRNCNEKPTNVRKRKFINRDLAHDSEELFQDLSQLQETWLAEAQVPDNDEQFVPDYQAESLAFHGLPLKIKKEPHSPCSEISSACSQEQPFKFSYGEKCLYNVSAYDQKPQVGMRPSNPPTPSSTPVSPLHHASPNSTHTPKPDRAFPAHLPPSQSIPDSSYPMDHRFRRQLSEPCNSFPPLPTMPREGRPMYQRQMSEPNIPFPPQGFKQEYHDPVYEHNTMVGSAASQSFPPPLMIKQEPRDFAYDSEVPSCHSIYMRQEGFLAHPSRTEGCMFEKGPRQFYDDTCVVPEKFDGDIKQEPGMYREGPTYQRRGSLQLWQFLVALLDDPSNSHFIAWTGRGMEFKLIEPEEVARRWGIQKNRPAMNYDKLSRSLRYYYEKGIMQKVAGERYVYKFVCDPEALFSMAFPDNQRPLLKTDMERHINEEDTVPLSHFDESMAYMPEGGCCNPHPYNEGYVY
Method in brief: as §1

[4] = target: T3, ERF (Homo sapiens, UniProt P50548 1-548)
T3 sequence: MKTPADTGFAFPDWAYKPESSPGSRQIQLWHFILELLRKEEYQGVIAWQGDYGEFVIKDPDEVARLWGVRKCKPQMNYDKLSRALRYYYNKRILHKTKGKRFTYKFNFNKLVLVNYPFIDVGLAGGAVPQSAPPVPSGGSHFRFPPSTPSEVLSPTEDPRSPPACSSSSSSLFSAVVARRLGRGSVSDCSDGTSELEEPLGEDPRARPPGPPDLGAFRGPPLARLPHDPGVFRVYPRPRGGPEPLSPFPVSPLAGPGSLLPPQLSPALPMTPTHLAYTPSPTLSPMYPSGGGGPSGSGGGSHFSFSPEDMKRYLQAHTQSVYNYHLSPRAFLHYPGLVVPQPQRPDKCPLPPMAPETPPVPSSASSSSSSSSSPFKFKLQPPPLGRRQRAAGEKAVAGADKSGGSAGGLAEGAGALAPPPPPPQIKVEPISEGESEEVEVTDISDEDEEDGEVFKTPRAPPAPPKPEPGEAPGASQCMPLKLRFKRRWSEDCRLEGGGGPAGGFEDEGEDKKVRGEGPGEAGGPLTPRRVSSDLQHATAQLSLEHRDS
Method in brief: as §1

[5] = target: T4, ETV3L (Homo sapiens, UniProt Q6ZN32 1-361)
T4 sequence: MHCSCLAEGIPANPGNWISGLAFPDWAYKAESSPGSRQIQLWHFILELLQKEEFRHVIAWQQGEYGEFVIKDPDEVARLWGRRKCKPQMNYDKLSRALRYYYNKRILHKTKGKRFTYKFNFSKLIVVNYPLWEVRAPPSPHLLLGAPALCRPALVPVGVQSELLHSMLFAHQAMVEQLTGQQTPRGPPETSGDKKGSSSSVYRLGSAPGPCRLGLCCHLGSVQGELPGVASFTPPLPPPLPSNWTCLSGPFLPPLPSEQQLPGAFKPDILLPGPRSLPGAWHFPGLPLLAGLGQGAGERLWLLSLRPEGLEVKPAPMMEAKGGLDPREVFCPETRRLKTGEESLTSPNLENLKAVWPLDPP
Method in brief: as §1

[6] = target: T5, ETS2 (Homo sapiens, UniProt P15036 1-469)
T5 sequence: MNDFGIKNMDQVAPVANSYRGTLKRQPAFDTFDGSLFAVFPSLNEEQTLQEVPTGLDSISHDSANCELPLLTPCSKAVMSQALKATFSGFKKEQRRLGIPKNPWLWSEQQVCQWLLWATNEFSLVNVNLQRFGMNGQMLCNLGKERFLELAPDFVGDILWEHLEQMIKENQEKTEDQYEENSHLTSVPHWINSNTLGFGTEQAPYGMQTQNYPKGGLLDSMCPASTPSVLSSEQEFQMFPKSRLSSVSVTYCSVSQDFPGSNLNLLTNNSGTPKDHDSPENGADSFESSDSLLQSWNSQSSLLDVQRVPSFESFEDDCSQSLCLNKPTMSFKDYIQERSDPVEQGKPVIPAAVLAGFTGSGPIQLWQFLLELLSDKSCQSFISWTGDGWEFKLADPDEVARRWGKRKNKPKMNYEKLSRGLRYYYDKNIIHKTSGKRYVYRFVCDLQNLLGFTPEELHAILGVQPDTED
Method in brief: as §1

[7] = target: T6, SPDEF (Homo sapiens, UniProt O95238 1-335)
T6 sequence: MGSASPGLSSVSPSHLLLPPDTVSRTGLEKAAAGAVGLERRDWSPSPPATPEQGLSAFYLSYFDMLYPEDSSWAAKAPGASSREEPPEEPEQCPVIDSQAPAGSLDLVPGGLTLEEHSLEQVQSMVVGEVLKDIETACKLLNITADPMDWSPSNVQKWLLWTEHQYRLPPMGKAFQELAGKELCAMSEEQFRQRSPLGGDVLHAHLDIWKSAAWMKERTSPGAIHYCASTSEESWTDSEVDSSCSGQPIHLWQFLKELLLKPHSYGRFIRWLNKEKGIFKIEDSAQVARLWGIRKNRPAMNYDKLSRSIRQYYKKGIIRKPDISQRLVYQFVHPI
Method in brief: as §1

[8] = target: T7, ETV3 (Homo sapiens, UniProt P41162-2 1-143)
T7 sequence: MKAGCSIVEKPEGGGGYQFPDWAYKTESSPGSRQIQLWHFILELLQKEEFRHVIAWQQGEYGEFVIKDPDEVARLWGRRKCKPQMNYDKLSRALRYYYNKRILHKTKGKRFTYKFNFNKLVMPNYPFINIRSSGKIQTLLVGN
Method in brief: as §1

[9] = target: ETV6 (Homo sapiens, UniProt P41212 1-452)
ETV6, sequence (P41212 whole entry): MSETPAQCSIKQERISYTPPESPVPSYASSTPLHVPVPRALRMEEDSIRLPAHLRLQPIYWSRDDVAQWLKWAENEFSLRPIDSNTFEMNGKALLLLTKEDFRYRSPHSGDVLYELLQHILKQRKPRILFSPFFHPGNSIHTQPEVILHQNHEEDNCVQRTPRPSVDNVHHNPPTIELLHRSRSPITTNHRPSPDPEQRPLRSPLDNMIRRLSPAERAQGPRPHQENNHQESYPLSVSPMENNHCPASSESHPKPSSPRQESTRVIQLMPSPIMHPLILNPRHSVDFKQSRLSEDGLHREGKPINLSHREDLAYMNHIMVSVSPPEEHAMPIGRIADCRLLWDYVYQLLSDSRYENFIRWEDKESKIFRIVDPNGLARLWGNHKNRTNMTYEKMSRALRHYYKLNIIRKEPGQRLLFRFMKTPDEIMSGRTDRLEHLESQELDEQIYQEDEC
Method in brief: as §1

Sequence: TGATAC
- binding signal [1]: 1.29 fold enrichment (6-mer frequency, TF over GST control)
- binding signal [2]: 1.16 fold enrichment (6-mer frequency, TF over GST control)
- binding signal [3]: 1.08 fold enrichment (6-mer frequency, TF over GST control)
- binding signal [4]: 1.13 fold enrichment (6-mer frequency, TF over GST control)
- binding signal [5]: 1.07 fold enrichment (6-mer frequency, TF over GST control)
- binding signal [6]: 1.1 fold enrichment (6-mer frequency, TF over GST control)
- binding signal [7]: 1.17 fold enrichment (6-mer frequency, TF over GST control)
- binding signal [8]: 1.1 fold enrichment (6-mer frequency, TF over GST control)
- binding signal [9]: 1.1 fold enrichment (6-mer frequency, TF over GST control)
